Laboratory results published in publication PMC7826789 (International Journal of Molecular Sciences, 2021).

Question: With `CC(C)C(=O)N[C@@H]1CCN(C(=O)Nc2nc3c(s2)-c2nc(-c4ccccc4Cl)ncc2CC3)C1` [BI00047804] as the molecule, how does the Kinases covered (NEK5) read?
Answer: Its Kinases covered is “NEK5”.

Question: How did the Kinases covered (NEK6) turn out when `CCOc1ccc2c(-c3ccnc(Nc4cc(OC)cc(C(F)(F)F)c4)n3)cnn2n1` [GW807982X] was run?
Answer: Its Kinases covered is “NEK6”.

Question: Which Kinases covered (NEK9) does the source give for `C[C@@H](Oc1cc(-n2cnc3ccc(OC4CCN(C)CC4)cc32)sc1C(N)=O)c1ccccc1Cl` [GSK579289A] here?
Answer: The Kinases covered was “NEK9”.

Question: For `COc1cc2ncn(-c3cc(O[C@H](C)c4ccccc4Cl)c(C(N)=O)s3)c2cc1OC` [GSK237701A], which Kinases covered (NEK9) is on record?
Answer: Its Kinases covered is “NEK9”.

Question: With `Cc1cn(-c2cc(NC(=O)c3ccc4c(c3)CN(c3cncnc3)C[C@@H]4C)cc(C(F)(F)F)c2)cn1` [D2202-1] as the molecule, how does the Kinases covered (NTRK2) read?
Answer: The Kinases covered was “NTRK2”.

Question: `COc1ccccc1-c1cc(/C=C2\C(=O)Nc3ncc(Br)cc32)cc(Br)c1O` [GW442130X] was tested. Which Kinases covered (NTRK3) did it give?
Answer: The Kinases covered was “NTRK3”.

Question: For `CC(=O)c1cccc(NC(=O)NC2CCN(c3ccnc(Nc4ccc(F)cc4)n3)C2)c1` (stereo not shown) [GSK1379710], which Kinases covered (NTRK3) is on record?
Answer: The Kinases covered was “NTRK3”.

Question: Which Kinases covered (NUAK2) does the source give for `CCC(=O)Nc1cccc(Oc2nc(Nc3ccc(N4CCN(C)CC4)cc3OC)ncc2Cl)c1` [WZ4003] here?
Answer: Its Kinases covered is “NUAK2”.

Question: `C[C@@H]1CCNC(=O)c2cc3ccc(C(=O)Nc4nc5ccccc5n4CCCN(C)C)cc3n21` [BI00645435] was tested. Which Kinases covered (NUAK2) did it give?
Answer: Its Kinases covered is “NUAK2”.

Question: With `CC[C@@H]1CO[C@H](C(=O)Nc2ccccc2)CN1c1cc(-c2ccc3c(N)n[nH]c3c2)nc(NC)n1` [GSK2376236] as the molecule, how does the Kinases covered (PDPK1) read?
Answer: The Kinases covered was “PDPK1”.

Question: `CNc1nc(-c2ccc3c(N)n[nH]c3c2)cc(N2C[C@@H](C(=O)Nc3ccccc3)CC[C@H]2C)n1` [GSK2298859] was tested. Which Kinases covered (PDPK1) did it give?
Answer: Its Kinases covered is “PDPK1”.

Question: How did the Kinases covered (PHK) turn out when `FC1=CC(C3=NC2=CC(OC)=C(OC)C=C2C(N[C@H]4[C@H]([C@](C)(O)C)CNC4)=N3)=C(O)C=C1.Cl.Cl` [CCT241533] was run?
Answer: The Kinases covered was “PHK”.

Question: `COc1ccc(-c2cc3c(C)nc(N)nc3n([C@H]3CC[C@H](O)CC3)c2=O)cn1` [PFE-PKIS 40] was tested. Which Kinases covered (PIK3C2B) did it give?
Answer: Its Kinases covered is “PIK3C2B”.

Question: Which Kinases covered (PIK3C2B) does the source give for `COc1ccc(-c2cc3c(C)nc(N)nc3n([C@H]3CC[C@H](OCCO)CC3)c2=O)cn1` [PFE-PKIS 29] here?
Answer: The Kinases covered was “PIK3C2B”.

Question: Which Kinases covered (PIK3C3) does the source give for `O=c1cc(N2CCOCC2)nc2n(Cc3ccccc3F)ccn12` [GSK2297428] here?
Answer: The Kinases covered was “PIK3C3”.

Question: For `Cc1nnc(-c2ccc3occ(-c4ccc(S(C)=O)cc4)c3c2)[nH]1` (stereo not shown) [TPKI-85], which Kinases covered (PIK3C3) is on record?
Answer: Its Kinases covered is “PIK3C3”.
